Inconclusive results are not listed. Active and inactive are the calls of the source. Calls follow the shape of the dose curve; as a rule, active = well fitted inhibition curve with a large enough effect; inconclusive = small, poorly fitted or top-dose-only effect; inactive = flat fitted curve, though single readings scatter.
% is scaled to controls: 0 for no effect and ±100 for the full control effect.

Chain of Calcium and integrin-binding protein 1 (Homo sapiens) (Q99828 whole entry, looked up): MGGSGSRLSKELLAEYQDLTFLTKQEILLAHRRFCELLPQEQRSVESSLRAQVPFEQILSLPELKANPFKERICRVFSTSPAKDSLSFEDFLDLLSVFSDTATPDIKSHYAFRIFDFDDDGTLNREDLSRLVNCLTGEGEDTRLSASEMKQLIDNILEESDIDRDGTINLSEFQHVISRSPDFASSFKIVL

This assay addresses Calcium and integrin-binding protein 1 (Homo sapiens) (UniProt Q99828). The assay can be described thus: Primary qHTS for Identification of Calcium Integrin Binding Protein 1 (CIB1) Competitor (AID 1508620).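 Also: GST tagged CIB1 binding a fluorescein labelled alphaIIb integrin peptide tracer; top concentration of the series differs between compounds.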 Conditions: CIB1-GST / FITC-alphaIIb peptide fluorescence polarization; series mostly up to 57.7 µM; activity change, negative = inhibition: at the top concentration. In a few lines: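 CIB1-GST (1 uM final) and compound incubated 15 min at room temperature before adding FITC-alphaIIb peptide tracer (100 nM final). Competition for binding read by fluorescence polarization (ex 480, em 540) after another 15 min at room temperature.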
Background: In qHTS, concentration-response curves come from the screen itself.
In the case of `Cc1ccc2c(c1)C=Cc1cc(C)ccc1C2c1cn(Cc2ccc(C(=O)Nc3nn[nH]n3)o2)c(=O)[nH]c1=S`, the “activity change, negative = inhibition” value was -13% [at 114 µM] (inactive).

As to `CC(=O)OCC1=C[C@H](O)[C@@H]2C(C(=O)O)=CO[C@@H](O[C@@H]3O[C@H](CO)[C@@H](O)[C@H](O)[C@H]3O)[C@H]12`, the “activity change, negative = inhibition” value is -3.03% (inactive).

Regarding `CC(=O)c1cnc2ccc(-c3cc(Cl)c(O)c(Cl)c3)nc2c1NC1CCC(CN(C)C)CC1` (configuration not stated), the Potency result is “inactive”.

Regarding `Cc1ccc(Sc2cncc3sc(C(N)=O)cc23)cc1`, the “activity change, negative = inhibition” value is 0.507% [at 114 µM] (inactive).

Take `C=C(C)[C@H]1C[C@@H](O)C(=C)CC[C@@H](O)C(=C)[C@@H](O)C1`: the “activity change, negative = inhibition” value is -4.55% [at 114 µM] (inactive).

As to `C[C@@H]1CC[C@H]2C(C)(C)[C@H](O)[C@H](O)C[C@]2(C)[C@@]12Cc1c(O)cc3c(c1O2)CNC3=O`, the “activity change, negative = inhibition” value was 1.45% (inactive).

As to `C[C@@H]1O[C@@H](O[C@@H]2[C@@H](O)[C@H](O[C@@H]3[C@@H](O)[C@@H](O)[C@H](O[C@H]4[C@H](OC(=O)[C@]56CCC(C)(C)C[C@H]5C5=CCC7[C@@]8(C)C[C@H](O)[C@H](O[C@@H]9O[C@@H](C)[C@H](O)[C@@H](O)[C@H]9O)[C@@](C)(CO)C8CC[C@@]7(C)[C@]5(C)C[C@H]6O)O[C@H](C)[C@H](O)[C@@H]4O)O[C@H]3C)OC[C@H]2O)[C@H](O)[C@H](O)[C@H]1O` (some centres not stated), the activity change, negative = inhibition was 1.34% [at 12.4 µM] (inactive).

As to `C=CC(C)(O)CC/C=C(\C)C(=O)OC1CC2(C(=O)O)CCC3(C)C(=CCC4C5(C)CCC(OC6OC(COC7OCC(O)C(O)C7O)C(O)C(OC7OCC(O)C(O)C7O)C6OC6OC(CO)C(O)C(O)C6OC6OCC(O)C(O)C6O)C(C)(C)C5CCC43C)C2CC1(C)C` (configuration not stated), the activity change, negative = inhibition is -4.39% [at 12.4 µM] (inactive).

As for `O=C(c1ccc(NS(=O)(=O)c2cccc3cccnc23)cc1)N1CCN(CC2CC2)CC1`, the “activity change, negative = inhibition” value was -3.78% [at 114 µM] (inactive).

Consider `O=C(O)c1ccc(CCCc2ccc(OCCc3ccc(F)cc3)cc2)o1`, for which the “activity change, negative = inhibition” value was -11.2% [at 114 µM] (inactive).

Consider `N[C@@H](CC(=O)N1CCn2c(nnc2C(F)(F)F)C1)Cc1[nH]nc2c(F)c(F)ccc12`, for which the “activity change, negative = inhibition” value was -6.16% [at 114 µM] (inactive).

On to `COc1ccc([C@@H]2N[C@H](C(=O)O)Cc3c2[nH]c2ccccc32)cc1CN1CCN(c2ccccc2F)CC1`, for which the “activity change, negative = inhibition” value is 4.75% [at 114 µM] (inactive).

The values are drawn from PubChem BioAssay (NCATS).
